Screening results: PubChem, The Scripps Research Institute Molecular Screening Center
UHRF1 MBD2 ctr: human UHRF1 methylated DNA binding inhibitors; 370,000 compounds, 0.75% hits; Q96T88; AID 687016; UHRF1 binding to methylated oligo, TR-FRET; inhibition, % at 4.4 µM; in the data active = inhibition above about 21%;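 also: UHRF1 SRA domain binding a hemimethylated CpG hairpin DNA probe; 0% = median of test compound wells and 100% = reference inhibitor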
Target sequence (Q96T88 whole entry, looked up, the tested form may be a part): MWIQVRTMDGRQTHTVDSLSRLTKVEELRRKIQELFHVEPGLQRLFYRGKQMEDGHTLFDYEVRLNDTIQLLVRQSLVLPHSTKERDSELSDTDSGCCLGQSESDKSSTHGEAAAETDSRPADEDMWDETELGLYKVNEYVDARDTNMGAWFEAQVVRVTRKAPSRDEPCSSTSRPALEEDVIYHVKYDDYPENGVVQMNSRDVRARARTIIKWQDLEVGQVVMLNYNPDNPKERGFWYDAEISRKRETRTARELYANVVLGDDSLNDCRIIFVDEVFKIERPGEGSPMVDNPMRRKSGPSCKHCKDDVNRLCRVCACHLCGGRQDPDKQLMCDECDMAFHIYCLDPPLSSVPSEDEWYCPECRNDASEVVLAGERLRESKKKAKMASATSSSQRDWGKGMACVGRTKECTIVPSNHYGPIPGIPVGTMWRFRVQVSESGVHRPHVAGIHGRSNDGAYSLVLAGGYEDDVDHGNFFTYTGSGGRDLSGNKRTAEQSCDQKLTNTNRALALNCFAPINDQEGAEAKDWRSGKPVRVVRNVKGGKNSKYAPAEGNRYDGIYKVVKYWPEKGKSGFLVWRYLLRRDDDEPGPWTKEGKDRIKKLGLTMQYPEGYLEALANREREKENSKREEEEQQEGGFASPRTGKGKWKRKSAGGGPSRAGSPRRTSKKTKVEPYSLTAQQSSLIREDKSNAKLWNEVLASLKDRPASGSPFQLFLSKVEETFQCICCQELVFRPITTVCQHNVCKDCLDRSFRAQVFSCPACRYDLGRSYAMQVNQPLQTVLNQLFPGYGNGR
MBD2 DNA inh: MBD2-methylated oligo binding inhibition. Q9UBB5. TR-FRET, MBD2 binding to methylated oligonucleotide. inhibition, % at 4.4 µM. 370,000 compounds, 0.31% hits. AID 686964; in the data active = inhibition above about 13%
LEDGF integ inh: blocks HIV-1 LEDGF/p75-dependent DNA integration; 370,000 compounds, 0.64% hits; TR-FRET IN-LEDGF/p75 DNA integration, Eu/Cy5; inhibition, % at 3.7 µM;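 active = inhibition above the screen-wide mean plus 3 SD, cut at about 13% in these data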;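 also: signal is the Cy5 over europium emission ratio at 671 and 618 nm; 0% = plate median of compound wells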
PRMT1 FP inh: inhibitors of human PRMT1; recombinant PRMT1, activity-based probe fluorescence polarization; inhibition, % at 2.79 µM; 370,000 compounds, 1.3% hits;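 active = inhibition above about 21% made by adding two undisclosed values, limit read from the data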
IN multimer up: counter-screen for LEDGF/p75 integration inhibitors: HIV-1 integrase multimerization activators; shares compounds with LEDGF integ inh; TR-FRET HIV-1 integrase multimerization, biochemical; activation, % at 7.7 µM; 2,000 compounds, 17% hits; AID 1053131; in the data active = activation above about 8.9%
TRFRET interf: counter-screen for LEDGF/p75 integration inhibitors: TR-FRET optical interference; AID 1053135; inhibition, % at 7.7 µM; shares compounds with LEDGF integ inh; TR-FRET optical interference counterscreen, HIV-1 IN multimerization; 2,000 tested, under 10 active;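 active = inhibition above the mean over all tested compounds plus 3 SD, which no compound reached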;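 also: 0% = integrase with antibodies and DMSO and 100% = antibodies without integrase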
LEDGF integ conf: confirmation of HIV-1 LEDGF/p75-dependent integration inhibitors; shares compounds with LEDGF integ inh; TR-FRET LEDGF/p75-dependent HIV-1 integration, biochemical; inhibition, % at 3.7 µM; 2,000 compounds, 36% hits; AID 1053136; in the data active = inhibition above about 14%
* marks the source's active call; other numbers are inactive results; . = no result given. This is a sample that favours compounds with a hit; in the whole collection about 2.5% have one here.

SMILES	UHRF1 MBD2 ctr	MBD2 DNA inh	LEDGF integ inh	PRMT1 FP inh	IN multimer up	TRFRET interf	LEDGF integ conf
CC(C)c1ccc(Nc2c([N+](=O)[O-])c(=O)n(C)c3ccccc23)cc1	-3	-1	1	-1	.	.	.
COc1cc(C(O)c2nc(-c3ccccc3OC)cs2)ccc1F (configuration not stated)	1	2	1	0	.	.	.
CC(C)(C)CNC(=O)C1(C)CCN1C(=O)Cc1ccc(-c2ccccc2)cc1 (configuration not stated)	-2	-6	0	0	.	.	.
O=C1NC(=Nc2ccc(O)cc2)S/C1=C\C=C\c1ccco1	5	-5	39*	13	18*	-93	53*
O=c1[nH]c(COc2ccc(Cl)cc2Br)nc2ccccc12	1	5	-3	2	.	.	.
Cc1cc(=O)oc(C)c1C(=O)Nc1cccc2ccccc12	-4	-2	30*	1	0	-2	-1
CC(C)CC(=O)NC(=S)Nc1ccccc1C(F)(F)F	3	1	-2	-2	.	.	.
O=C(CCc1nnc(C2CCCCC2)o1)NCCCOc1cccnc1	0	-2	1	1	.	.	.
CC1OC(Oc2c(-c3cc(O)c(O)c(O)c3)oc3cc(O)cc(O)c3c2=O)C(O)C(O)C1O (configuration not stated)	2	3	39*	15	41*	-146	53*
CC(C=CC(O)=C1C(=O)CNC1=O)=C[C@@H](C)C1OC2(C)OC(C(=O)C3O[C@@]32C)C1C (some centres not stated)	-7	-7	22*	-4	5	-23	12
CCOC(=O)C1(CCOc2ccccc2)CCN(Cc2ccc(CO)o2)CC1	1	6	18*	-1	0	-2	1
CCOC(=O)c1ccc(S(=O)(=O)N2CCN(Cc3cc4c(cc3O)OCO4)CC2)cc1	0	-4	-8	11	.	.	.
N=c1c(S(=O)(=O)c2ccccc2)cc2c(=O)n3ccccc3nc2n1Cc1ccco1	-2	-5	8	4	.	.	.
O=C(Nc1nccs1)Oc1ccccc1	1	3	16*	3	1	-4	-10
COC(=O)CC1COc2ccccc2N1C(=O)c1cccc(Cl)c1 (configuration not stated)	7	7	-1	3	.	.	.
O=C(c1ccc(CS(=O)Cc2ccc(Cl)cc2)o1)N1CCN(C2CCCCC2)CC1 (configuration not stated)	1	0	-3	2	.	.	.
COc1ccccc1C=NN=C(NN=Cc1ccccc1OC)NN=Cc1ccccc1OC	4	-2	32*	2	4	-13	-7
COc1ccc(C(=O)N2CCC(C(=O)c3ccc(F)cc3)CC2)cc1	1	3	80*	1	0	1	-4
O=C(CSc1nc2ccccc2o1)NC(=O)NCc1ccccc1	3	0	29*	3	1	-4	0
C[C@H]1CN([C@@H](C)CO)C(=O)CCCn2nncc2CO[C@@H]1CN(C)S(=O)(=O)c1ccc(Oc2ccccc2)nc1	-1	2	26*	4	0	2	-13
COC(=O)[C@]12C[C@H](CC(=O)NCCC(C)C)C(=O)N(Cc3ccccc3)C1=C[C@H](C(C)C)O[C@@H]2C1CC1	-1	4	-2	-2	.	.	.
Nc1scc2c(C(=O)N/N=C/c3ccc(Cl)cc3)nn(-c3ccccc3)c(=O)c12	7	-3	13*	22*	4	-15	11
O=C1CC(Nc2ccc(N3CCOCC3)cc2)C(=O)N1c1ccccc1F (configuration not stated)	-4	-7	15*	17	1	-7	0
COc1ccc(CNS(=O)(=O)c2ccc3c(c2)NC(=O)CS3)cc1	-3	4	5	-2	.	.	.
C#CCN1[C@@H]2CCN(C2)c2cc(Br)ccc2S1(=O)=O	-1	-1	-6	-2	.	.	.
SMILES	UHRF1 MBD2 ctr	MBD2 DNA inh	LEDGF integ inh	PRMT1 FP inh	IN multimer up	TRFRET interf	LEDGF integ conf
O=C(CCN1CCCCCC1)Nc1ccc2c(c1)OCCO2	8	1	0	4	.	.	.
Cc1ccc(NC(=O)CN2C(=O)N/C(=C/c3ccccc3OCc3cccc(C(=O)O)c3)C2=O)cc1	0	-5	10	-1	.	.	.
O=[N+]([O-])c1c(Nc2ccccn2)cc(Cl)c2nonc12	9	-5	70*	12	2	-7	40*
O=C(O)c1cccc(-n2cccc2/C=N/O)c1	16	4	9	0	.	.	.
O=C(COC(=O)Cc1ccsc1)NCc1ccccc1	1	3	30*	-2	2	-8	-1
COc1cc2c(cc1OC)CN(C(=O)CCOc1ccccc1)CC2	-1	3	1	-2	.	.	.
CCCCS(=O)(=O)c1sc2nc3c(cc2c1N)CCCC3	0	1	-3	-2	.	.	.
CN1CCN(Cc2c(C#N)c3ccccc3n2C)CC1	3	2	1	3	.	.	.
Cn1cccc1/C=C1\CCC/C(=C\c2cccn2C)C1=O	0	-3	19*	15	1	-6	-4
CN(C)c1cccc2c1c(NS(=O)(=O)c1cn(C)cn1)nn2C	-3	-3	15*	0	5	-18	12
CC(C)NS(=O)(=O)c1ccc(OCC(=O)Nc2cccc(F)c2)cc1	3	1	6	-5	.	.	.
CCc1nnc(N/N=C/c2cc(C)c(C)cc2C)n1N	4	5	58*	4	-2	11	-4
CC1=NC(C)(C)CC2CCC(O)C12 (configuration not stated)	2	3	-3	2	.	.	.
Cc1ccc(CN2CCN(C(=O)c3ccncc3)CC2)cc1	1	-2	75*	-2	0	-1	4
O=c1cc2oc3cc(O)c(O)cc3c(-c3ccccc3[N+](=O)[O-])c-2cc1O	41*	13	86*	17	11*	-55	86*
CC1CCN(CCc2nc3cc(NC(=O)COc4ccc([N+](=O)[O-])cc4)ccc3n2C)CC1	0	0	-12	3	.	.	.
COc1ccc(N2CCN(C(=O)c3ccc4c(c3)[nH]c(=S)n3c5ccccc5nc43)CC2)cc1	43*	8	15*	2	5	-24	-8
Cc1nnc(-c2ccc(Oc3ccc(Br)cc3)c([N+](=O)[O-])c2)o1	0	5	16*	3	0	2	-7
O=C(Nc1ccc(O)cc1)/C(=C/c1ccco1)NC(=O)c1ccccc1	1	-3	-11	9	.	.	.
CCOC(=O)c1nn(-c2ccccc2)c(=O)c2c(N)scc12	0	-3	2	17	.	.	.
O=C(OCc1cc(=O)n2ccsc2n1)C1(c2ccccc2)CC1	2	2	-3	0	.	.	.
Cc1nc(C(=O)NCCCO)cc2c1[nH]c1ccccc12	2	0	27*	1	-2	6	-1
Cc1nc2ccccc2n2c(O)c(CC(=O)O)cc12	16	5	23*	44*	7	-34	17*
CCCCCCCCCCCCCCCC[N+](C)(C)CC	-1	-6	4	-4	.	.	.
CCN(CC)S(=O)(=O)c1ccc(C(=O)OCCN2C(=O)c3cccc4c(N5CCOCC5)ccc(c34)C2=O)cc1	8	-12	-2	1	.	.	.
